Tests used:
Experiment in all cases: PBM binding z-score (relative to random genomic background probes); higher = stronger binding; sequences stand for … in GC…GCGATTGACAGCGTAGAATGAAGG
[1] = system: FXR:RXRa (NR concentration 270 nM, RXRa partner concentration 90 nM)
Outline: (§1)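 Binding buffer was PBS pH 7.4 with 2% milk, 0.02% Triton X-100, 1 mM DTT, 0.2 mg/mL BSA and 0.4 mg/ml salmon testes DNA. In it, ligand-free nuclear receptor dimers were incubated 1 h on custom Agilent 4×180K protein-binding microarrays carrying double-stranded probes. Antibodies against each partner (one per run) detected binding, and z-scores were calculated against random background probes after regression normalization of scanned fluorescence.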

[2] = system: LXRa:RXRa (NR concentration 270 nM, RXRa partner concentration 90 nM)
Outline: as §1

[3] = system: LXRa homodimer (NR concentration 270 nM)
Outline: as §1

[4] = system: LXRb:RXRa (NR concentration 270 nM, RXRa partner concentration 90 nM)
Outline: as §1

[5] = system: LXRb homodimer (NR concentration 270 nM)
Outline: as §1

[6] = system: PPARa:RXRa (NR concentration 270 nM, RXRa partner concentration 90 nM)
Outline: as §1

[7] = system: PPARg:RXRa (NR concentration 180 nM, RXRa partner concentration 90 nM)
Outline: as §1

[8] = system: PPARg:RXRa 270nM:90nM, anti-RXR (NR concentration 270 nM, RXRa partner concentration 90 nM)
Outline: as §1

[9] = system: PPARg:RXRa 30nM:10nM, anti-RXR (NR concentration 30 nM, RXRa partner concentration 10 nM)
Outline: as §1

[10] = system: PPARg:RXRa 90nM:30nM, anti-RXR (NR concentration 90 nM, RXRa partner concentration 30 nM)
Outline: as §1

Sequence	PBM binding z-score [1]	PBM binding z-score [2]	PBM binding z-score [3]	PBM binding z-score [4]	PBM binding z-score [5]	PBM binding z-score [6]	PBM binding z-score [7]	PBM binding z-score [8]	PBM binding z-score [9]	PBM binding z-score [10]
CCTTACGGGTCACTCCAGGTTATTGCATCGGAGT	5	7.62	2.75	5.48	0.61	4.32	3.25	3.54	1.08	2.44
CGTCAAACTTCAAGGTAACGTAACAGAAAGCAGC	0.471	0.1	0.0122	0.289	0.209	0.32	0.645	0.119	0.337	0.21
CCTGACGGGTCACTGACAGGTTATAGCATTTGGA	4.19	3.46	0.214	2.64	-0.319	4.19	2.56	2.71	0.481	1.8
ATCTCTAGGTAGCCAAGTTCAGTGAATGCCGAAC	-0.0679	-0.0761	0.135	0.15	0.335	0.168	-0.118	-0.148	-0.248	-0.291
TCATAGAGGTAAATGCTAGGTGAAAGTCCGATCT	0.371	1.08	-0.125	0.395	-0.74	1.24	0.339	1.7	2.66	2.06
TCTTGTAGATCAAGCAGGTTAAGAGAGCCTGAGT	0.126	0.03	-0.729	0.145	-0.665	0.53	-0.372	0.87	2.06	1.55
AATACAGGGTCACTAGTCCAGAGTAGGTACGAAT	5.5	4.68	0.946	3.94	1.32	5.09	5.61	5.17	1.77	3.89
CCAGGCAGGTGAGAAGGTAACTCAGCCTCGATTA	-0.311	-0.32	-0.49	-0.277	-0.875	0.473	0.238	0.813	-0.448	0.0901
AGAATGAGGTTATTCAGATCAGGGAATTGCGGTC	2.47	1.98	0.596	1.51	0.0526	3.31	1.58	1.96	0.851	1.27
AATACAGGGTCTCTAGGCCAGAGTAGGTACGAAT	-0.207	-0.38	-0.356	-0.392	-0.462	-0.078	0.645	0.0123	-0.245	-0.282
CCTACTGGGCCATCAGGTCTTTGATATCAACGTT	-0.207	-0.321	-0.21	-0.159	-0.568	0.508	0.773	1.66	0.0943	1.01
ACAACGAGGGCAATGAGTTGATAGCACGGGTGGC	0.234	0.0424	-0.326	-0.109	-0.343	0.835	1.33	0.403	-0.00945	0.211
ATCTCTAGGTAACAAGTTCATTGAAAGAGAGGAC	1.22	1.89	1.5	1.8	1.27	2.75	2.82	3.03	1.55	2.63
CCTACTGGGCCTTTCAGAGGTCATTGATCATATG	2.73	4.97	8.02	3.71	0.477	3.35	0.785	2.22	0.333	1.2
ATCGAAAGGTCGTGAGGTGAGAATACAGAAAGGC	5.69	4.09	0.3	3.37	0.293	5.61	4.61	4.58	1.99	3.09
CCTCGGAGGACAACAGGAGTTCAGAGCTGCCAGA	0.094	0.777	1.72	-0.123	-0.822	0.00336	0.0297	-0.913	-1.16	-1.11
CCTATTAGTTGACCATACGGGCAACCGAAGCTCG	0.382	0.294	0.419	0.323	0.519	-0.224	0.305	-0.0431	-0.298	-0.186
TCTAGTTGGTCACTGAGGTCACACACGACGGGTA	4.03	3.64	2.55	3.59	0.98	4.32	3.24	3.98	3.27	3.68
GCGACTCGGGCATCAGCAGGTTACCATAACTTAA	-0.428	-0.386	-0.511	-0.334	-1.48	0.263	0.266	-0.256	-0.629	-0.12
ACTATTAGTTGACGTAGGGCAACCGATACGACGC	-0.0128	-0.0574	0.207	-0.148	0.503	-0.147	1	0.00726	0.129	0.289
TCTTGTAGATCAGCAGCTTAAGAAAGCTGGCCAA	-0.0933	-0.339	-0.557	-0.411	-0.692	0.41	-0.825	0.886	2.45	1.69
AGTCAAAGTTCACTACGTAACGTAAGATTCAGCT	5.22	4.81	2.75	3.23	1.32	3.94	5.52	5.28	2.81	4.64
GCGACTGGGGCATCGGCAGGTTACCATAACTTAA	0.0165	-0.138	-0.214	0.589	-0.797	1.06	0.979	1.1	-0.324	0.563
TATACAGGGTCAAAGGCCAGACTACGAATGTCGA	7.5	6.15	2.32	4.84	2.22	6.39	8.41	7.38	5.4	7.02
